Compound activity from PubChem BioAssay.
In the library only some 5% were active in any assay of this set; here they are far more common.
CHT PAM – CHT positive allosteric modulators, primary screen, cell-based, membrane potential dye, choline EC20; 310,000 tested, 0.49% active; AID 488977, 2010; B-score at 10 µM; High affinity choline transporter 1 (Homo sapiens), Q9GZV3; CHT-expressing cells; active compounds read high; LV-AA mutant CHT in HEK293 cells;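 active = initial fluorescence not abnormally high and integrated response B-score, plate-corrected, over 3 SD above library mean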
AI-2 QS mod – Vibrio harveyi AI-2 quorum sensing modulators, primary screen, JMH597 strain, luminescence/OD600 ratio | Vibrio harveyi JMH597 AI-2 luminescence/OD600 ratio, 9 h; active compounds read low; strain lacks LuxN and CqsS sensors; 0 = neutral-control median | 300,000 tested, 0.4% active | activity change, % at 7.5 µM | AID 2094, 2009; in the data active = activity change below about -75%, passing the limit was not always enough;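 also: luminescence divided by OD600 gain over 9 h not by final OD600 alone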
CHT inh – inhibitors of human choline transporter CHT | 310,000 tested, 0.86% active | B-score at 10 µM | High affinity choline transporter 1 (Homo sapiens), Q9GZV3 | CHT-expressing cells, membrane potential dye, choline response; active compounds read low;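 active = B-score over 3 SD under the library average, and starting fluorescence ratio not unusually high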;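 also: choline stimulus applied at its EC90 after an EC20 pre-addition; B-score computed on integrated fluorescence ratio after choline addition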
PREPL inh – PREPL enzyme inhibitors, primary screen, biochemical, fluorescence polarization | 320,000 tested, 0.68% active | recombinant PREPL, fluorescence polarization activity-based probe | Prolyl endopeptidase-like (Homo sapiens), Q4J6C6 | inhibition, % at 5.96 µM; in the data active = inhibition above about 43%;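 also: 0% = enzyme with DMSO and 100% = wells lacking enzyme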
Target sequence (Q4J6C6 whole entry, looked up): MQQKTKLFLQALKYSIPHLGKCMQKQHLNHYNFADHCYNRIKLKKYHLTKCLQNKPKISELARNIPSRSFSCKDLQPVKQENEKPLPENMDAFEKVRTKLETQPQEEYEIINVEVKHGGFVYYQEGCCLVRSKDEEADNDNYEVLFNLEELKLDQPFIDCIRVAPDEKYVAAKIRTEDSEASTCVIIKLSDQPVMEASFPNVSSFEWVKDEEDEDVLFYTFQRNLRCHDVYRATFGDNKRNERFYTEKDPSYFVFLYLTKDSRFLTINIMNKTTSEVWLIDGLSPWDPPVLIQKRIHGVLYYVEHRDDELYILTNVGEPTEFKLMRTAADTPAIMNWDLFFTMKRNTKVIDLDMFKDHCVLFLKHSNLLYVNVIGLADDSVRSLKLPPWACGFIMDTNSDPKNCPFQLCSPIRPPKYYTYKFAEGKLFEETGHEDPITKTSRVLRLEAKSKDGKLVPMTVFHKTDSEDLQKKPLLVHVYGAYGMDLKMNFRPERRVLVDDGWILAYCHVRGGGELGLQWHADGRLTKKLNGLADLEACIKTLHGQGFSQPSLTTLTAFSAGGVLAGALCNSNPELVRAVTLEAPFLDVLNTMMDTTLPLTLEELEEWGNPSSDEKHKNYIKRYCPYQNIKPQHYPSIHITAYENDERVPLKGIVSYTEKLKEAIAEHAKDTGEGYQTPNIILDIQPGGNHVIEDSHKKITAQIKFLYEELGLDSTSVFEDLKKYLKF
ALR H2O2 inh – inhibitors of human ALR sulfhydryl oxidase, primary screen, biochemical, H2O2 detection, HRP-luminol luminescence, single point | FAD-linked sulfhydryl oxidase ALR (Homo sapiens), P55789 | purified ALR, DTT oxidation | 290,000 tested, 3.8% active | AID 485317, 2010 | inhibition, % (concentration not given with the values);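 active = mean replicate inhibition above about 79%, with every replicate also reaching it, limit read from the data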
* = called active by the depositor; i = inactive; / = no result given.

SMILES	CHT PAM	AI-2 QS mod	CHT inh	PREPL inh	ALR H2O2 inh
Clc1cccc(CN2CCCCCC2)c1Cl	i	-5.9	i	5.4	0.6
O=C(O)c1cn(Cc2cccnc2)c(=O)c2ccccc12	i	21.3	i	-7.8	-3.1
NS(=O)(=O)c1ccc(CCNC(=O)CSc2ccc3ccccc3c2)cc1	i	23.2	i	3.5	99.3*
CCC1=Nc2cc(C(=O)NCCCN3CCN(C)CC3)ccc2Sc2ccccc21	i	13.9	i	-19.3	-15.0
COc1ccccc1CNc1cc(C)ccc1C	i	26.4	i	-0.4	83.0*
CCc1nc(Nc2ccc(O)cc2)c2oc3ccccc3c2n1	i	19.4	i	5.8	92.9*
CCC(=O)N1CCc2cc(S(=O)(=O)CCC(=O)Nc3ccc(CC)cc3)ccc21	i	32.5	i	12.2	-1.1
CC(C)OP(=O)(OC(C)C)C(O)c1ccc(N(C)C)cc1 (centres undefined)	i	-6.4	i	-6.6	97.3*
CCCc1nnc(SCC(=O)Nc2ccc(OCC)cc2)n1N	i	15.8	i	12.1	98.4*
O=C(O)c1ccc(NC(=S)NC(=O)c2cccc(COc3ccccc3)c2)cc1	i	-2.2	i	-21.3	96.9*
O=C(NCCN1CCOCC1)c1cc2sccc2n1Cc1ccc(F)cc1	i	-2.8	i	4.3	96.6*
O=C(NCc1ccco1)C1CC(O)CN1C(=O)Nc1ccccc1 (centres undefined)	i	-4.6	i	15.3	3.9
CCOC(=O)c1ccc(NC(=O)CSC(=S)N2CCOCC2)cc1	i	30.1	i	12.9	99.5*
C[C@@H]1CN([C@@H](C)CO)C(=O)c2cccc(NC(=O)C3CCOCC3)c2O[C@H]1CN(C)S(=O)(=O)c1ccc(Cl)cc1	/	/	/	8.7	1.1
CCC(=O)Nc1ccc(NCc2cccs2)cc1	i	12.4	i	8.9	98.1*
Cc1ccc(NC2CCCN(C(=O)CSc3ccccn3)C2)cc1C (centres undefined)	i	17.8	i	/	99.1*
Cc1cc(-c2nnc(SCC(=O)Nc3ccccn3)o2)no1	i	12.8	i	-4.0	41.9
O=c1[nH]c2ccc(NC(=S)Nc3ccc(Cl)cc3)cc2[nH]1	i	8.7	i	11.4	-3.5
NC(=O)c1sc(=S)n(-c2ccc(Br)cc2)c1N	i	10.6	i	3.8	95.5*
O=C(NC(=S)N1CCN(c2ccc(F)cc2)CC1)c1cccs1	i	19.8	i	-0.9	94.5*
O=C(c1c[nH]c2ccccc12)N1CCN(c2ccccc2)CC1	i	11.4	i	5.6	87.4*
Clc1ccc(SCc2cn3ccsc3n2)cc1	i	2.2	i	10.9	31.8
CC(=O)c1cccc(NC(=O)CSc2ncc(C(=O)Nc3ccccc3)c(=O)n2C)c1	i	-15.4	i	8.0	98.6*
Nc1ccc(C(=O)OCc2csc(-c3ccccc3)n2)cc1[N+](=O)[O-]	i	15.0	i	-11.1	98.5*
O=c1c(OC2OC(CO)C(O)C(O)C2OC2OC(CO)C(O)C(O)C2O)c(-c2ccc(O)cc2)oc2cc(O)cc(O)c12 (centres undefined)	i	/	i	-7.0	22.8
SMILES	CHT PAM	AI-2 QS mod	CHT inh	PREPL inh	ALR H2O2 inh
CCN(CC)c1ccc(NC(=O)CN(C)Cc2cccs2)cc1	i	23.5	i	6.0	99.0*
Cc1ccc(C(=O)CSC2=C(C#N)C(c3ccco3)C3=C(CCCC3=O)N2)cc1 (centres undefined)	i	-11.2	i	16.4	99.1*
Cn1c(-c2ccc3ccccc3n2)[n+](C)c2ccccc21	i	36.6	i	19.8	-8.7
O=C(COC(=O)CCc1ccc(S(=O)(=O)N2CCOCC2)cc1)NCc1ccc(Cl)cc1	i	13.1	i	3.0	1.2
O=C(CSCc1ccccc1)Nc1cccc(C(=O)Nc2ccccc2C(=O)O)c1	i	-8.7	i	-0.1	98.3*
CCOC(=O)COc1cnc2ccccc2n1	i	21.6	i	10.5	-8.2
CCn1c(COc2ccccc2)nc2ccccc21	i	2.6	i	-5.1	-3.0
COc1ccccc1NC(=O)CN1CCSc2ccccc21	i	17.4	i	9.4	80.5*
COc1ccc(-n2cnc3cc(N)ccc32)cc1	i	0.8	i	15.5	98.8*
O=C(CCC1N=C2c3ccccc3N=C(SCc3ccccc3Cl)N2C1=O)NCc1ccco1 (centres undefined)	i	9.4	i	28.2	99.3*
COc1ccc(NC(=O)NCc2ccccn2)cc1	i	-2.2	i	0.3	-7.3
O=C(CCc1nc2ccccc2c(=O)[nH]1)N1CCN(S(=O)(=O)c2ccc(Cl)c(C(F)(F)F)c2)CC1	i	14.5	i	1.5	-13.5
COc1ccccc1C(=O)NCCC(=O)N1CCN(c2ccccc2O)CC1	i	-2.3	i	21.0	90.8*
COc1ccccc1-c1c(-c2ccc(O)cc2O)n[nH]c1C(F)(F)F	i	-2.8	i	3.5	96.6*
O=C(NCCC1CCCCN1S(=O)(=O)c1ccccc1)C(=O)NCc1ccc(F)cc1 (centres undefined)	i	25.0	i	-4.6	-5.8
COc1cccc(CN2CCN(c3ncccn3)CC2)c1	i	14.2	i	11.1	-11.3
CCN(C(=O)CSc1nnc(-c2c[nH]c3ccccc23)o1)C1CCS(=O)(=O)C1 (centres undefined)	i	3.3	i	7.2	-0.2
O=C1NCCC/C1=N/Nc1cc(F)ccc1F	i	20.6	i	-9.6	/
C[C@H]1c2cccc(O)c2C(O)=C2C(=O)[C@]3(O)C(O)=C(C(N)=O)C(=O)[C@@H](N(C)C)[C@@H]3[C@@H](O)[C@@H]21	i	-65.3	i	17.6	-4.0
O=C(O)c1ccc(NCc2cccs2)cc1	i	-28.9	i	-1.4	-3.1
COc1ccccc1CN(C(=O)CNC(=O)c1ccco1)C(C(=O)NCC1CCCO1)c1ccccc1 (centres undefined)	i	17.2	i	-12.9	-3.7
Cc1cc([N+](=O)[O-])ccc1N1C(=O)c2ccc(C(=O)Nc3ccccc3C(=O)O)cc2C1=O	i	0.0	i	8.3	97.5*
ClCC1=Nc2cccc3cccc(c23)N1	i	-4.4	i	13.1	99.1*
O=C(CSc1ccc2ccccc2c1)N1CCN(c2ccc(O)cc2)CC1	i	18.5	i	22.2	98.5*
COc1cc(C2CC(c3ccccc3)=NN2c2ccccc2)ccc1OCC(=O)O (centres undefined)	i	41.7	i	9.4	98.8*
CC1=C/C(=N\OC(=O)/C=C/c2ccccc2)C(C)=CC1=O	i	23.8	i	-3.8	94.8*
